PubChem BioAssay (NCI)
Several values for one entry are separate records, joined by “and”; a condition that tells them apart may be missing. Equal entries are not always repeated. About 79,000 compounds went through this panel and 15% of them were active in at least one assay; those are over-represented in the sample as a whole. Activity calls are given as the source filed them. Rule as the data show it: active = growth inhibition above about 70%; inactive = the rest.

Assays:
[1] = NCI Yeast Anticancer Drug Screen. Data for the rad50 strain (AID 155);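 also: 0% = growth of vehicle-only cultures of the same strain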; conditions: S. cerevisiae rad50 strain growth inhibition; at 50.0 µM; stronger effect = higher value
In short: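 Growth of the mutant yeast was measured after compound exposure and referenced to vehicle-treated cultures.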

[2] = NCI Yeast Anticancer Drug Screen. Data for the mec2-1 strain (AID 157); conditions: S. cerevisiae mec2-1 strain, at 50.0 µM, stronger effect = higher value
In short: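 Compounds were applied to mec2-1 yeast cells. Their growth was then compared with that of vehicle-treated cultures to give growth inhibition.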

[3] = NCI Yeast Anticancer Drug Screen. Data for the sgs1 mgt1 strain (AID 161);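 also: 0% = growth of cultures given vehicle only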; conditions: S. cerevisiae sgs1 mgt1 strain, at 50.0 µM, stronger effect = higher value
In short: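 Compounds are added to genetically altered yeast, and growth is compared with cultures given vehicle alone to give percent inhibition.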

[4] = NCI Yeast Anticancer Drug Screen. Data for the cln2 rad14 strain (AID 165);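 also: 0% = growth equal to vehicle treated cultures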; conditions: S. cerevisiae cln2 rad14 strain, at 50.0 µM, stronger effect = higher value
In short: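 Strain: cln2 rad14 yeast, altered in cell cycle control and DNA damage repair. Read-out: growth inhibition vs vehicle.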

[5] = NCI Yeast Anticancer Drug Screen. Data for the bub3 strain (AID 167); conditions: S. cerevisiae bub3 mutant strain, at 50.0 µM, stronger effect = higher value
In short: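 Whole-cell yeast assay. The mutant strain was incubated with compounds, and growth inhibition was determined by comparison with vehicle-treated cells.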

[6] = NCI Yeast Anticancer Drug Screen. Data for the mlh1 rad18 strain (AID 175); conditions: S. cerevisiae mlh1 rad18 strain growth inhibition; at 50.0 µM; stronger effect = higher value
In short: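 A repair-deficient yeast strain is exposed to test compound, and growth is scored relative to vehicle-treated controls.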

Measured: growth inhibition

O=C(O)c1cc(Cc2ccc(O)c(C(=O)O)c2)ccc1O
inactive: [1] -24.2% and -8.25% | [2] 3.15% and -18.5% | [3] -18.3% and 8.2% | [4] -0.5% and -39.9% | [5] -13.4% and 33.9% | [6] -23.9% and -10.8%

CO[C@H]1C=C[C@@]23c4cc5c(cc4CO[C@]2(O)CN(C)[C@H]3C1)OCO5
inactive: [1] -16.2% | [2] -1.35% | [3] -10.8% | [4] -1.35% | [5] 1.8% | [6] -41%

CC(=O)c1ccc([As](=O)(O)O)cc1
inactive: [1] -10.3% | [2] -20.4% | [3] -13.4% | [4] -21.4% | [5] -29.1% | [6] -30.8%

COc1cc(C(CN)N(C)C)cc(OC)c1OC (stereo not given)
inactive: [1] -42.6% | [2] -48.7% | [3] -14.9% | [4] 14.4% | [5] -0.9% | [6] -8.65%

CC(=O)Oc1ccc(C=C(C#N)C#N)cc1
inactive: [1] 40.6% | [2] 6.6% | [3] 12.4% | [4] -7.1% | [5] 2.05% | [6] 14.9%

O=[N+]([O-])C(CO)C(CO)[N+](=O)[O-] (stereo not given)
inactive: [1] -5.95% | [2] -12.4% | [3] -1% | [4] -20.8% | [5] -13% | [6] -17.6%

NNC(=O)c1cc([N+](=O)[O-])c(O)c([N+](=O)[O-])c1
inactive: [1] -9.85% | [2] -14.8% | [3] 8.35% | [4] 7.4% | [5] 11.8% | [6] -5.55%

COc1ccc(C(=O)O)cc1OC
inactive: [1] -0.25% | [2] 9.45% | [3] -18.8% | [4] 7.4% | [5] -9.5% | [6] 5%

CCC1(O)CC(O)c2c(O)c3c(c(O)c2C1C(=O)OC)C(=O)c1cccc(O)c1C3=O (stereo not given)
inactive: [1] 20.8% | [2] 39.8% | [3] 28.2% | [4] 21.8% | [5] 14.5% | [6] 36.8%

CS[P+]1(C)C=C(N2CCOCC2)CC1 (stereo not given)
inactive: [1] 37.4% | [2] 15.2% | [3] 0.6% | [4] -8% | [5] 8.8% | [6] 10.3%
